Hits are enriched below; roughly 18% of the tested compounds scored in any of these assays.
LDHA block – LDHA (human) enzyme inhibition; P00338; purified LDHA, NADH/diaphorase-resazurin fluorescence; hits give low values; activity change, % (values are at about 110 or 230 µM); 480,000 compounds, 0.15% hits; AID 1347041; in the data active means activity change below about -30%; inconclusive means mostly about -25% to -30%;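 further: plate controls were DMSO wells for no effect and wells without enzyme for full effect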
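Enzyme activity of human lactate dehydrogenase 5 (2 nM; 0.06 mM NADH, 0.2 mM pyruvate, 5 min, RT) is measured via a resazurin/diaphorase fluorescence readout of residual NADH.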
RORgamma inh – blocks mouse ROR gamma transcriptional activity. P51450. Drosophila S2 Gal4-RORgamma UAS-luciferase reporter, 20 h. Potency, µM (doses to about 53.6 µM), for inactives: at the highest dose activity change, negative = inhibition, usual class: inhibitors. 310,000 compounds, 5.4% hits. AID 2551; further: potency means the concentration at half of the fitted maximal effect; nearly all actives have a fitted effect of over 60% in size
Target sequence (P51450 whole entry, looked up, the tested form may be a part): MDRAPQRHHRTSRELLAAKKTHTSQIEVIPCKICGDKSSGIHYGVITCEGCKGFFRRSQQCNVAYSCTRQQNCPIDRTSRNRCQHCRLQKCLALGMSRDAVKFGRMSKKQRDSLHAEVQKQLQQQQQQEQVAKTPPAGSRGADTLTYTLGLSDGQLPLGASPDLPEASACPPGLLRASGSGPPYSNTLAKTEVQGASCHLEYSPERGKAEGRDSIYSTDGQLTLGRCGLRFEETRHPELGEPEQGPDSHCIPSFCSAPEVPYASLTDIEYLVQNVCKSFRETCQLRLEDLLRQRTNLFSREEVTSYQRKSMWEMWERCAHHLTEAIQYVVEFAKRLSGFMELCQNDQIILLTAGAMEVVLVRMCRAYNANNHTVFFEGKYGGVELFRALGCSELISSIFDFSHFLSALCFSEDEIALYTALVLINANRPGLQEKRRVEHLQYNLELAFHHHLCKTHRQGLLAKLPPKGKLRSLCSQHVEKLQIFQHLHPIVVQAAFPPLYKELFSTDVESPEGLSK
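Schneider cells (Drosophila), stable Gal4 DBD–ROR gamma + UAS-luc; 1 hr cmpd preincubation; Cu2+ induction 700 uM final; 20 hr ambient; luminescence.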
Gal4-VP16 FLuc – Gal4-VP16 reporter inhibition counter-screen; AID 2546; Potency, µM (series often up to 53.6 µM), for the others: top-dose activity, negative = inhibition, hits mostly inhibitors; Drosophila S2 Gal4-VP16 UAS-luciferase, luminescence, 20 h; 310,000 compounds, 3.5% hits;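 further: Gal4-VP16 expression switched on by copper sulfate through the metallothionein promoter; potency means the concentration at half of the fitted maximal effect; nearly all actives have a fitted effect of over 50% in size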
IL1B secr inh – blocks inflammasome-driven IL-1 beta release | 360,000 compounds, 4.7% hits | AID 743279 | THP-1 LPS/ATP IL-1B secretion, AlphaLISA, 16 h; hits give low values | activity change, % at 57.5 µM; in the data active means activity change below about -50%; inconclusive means mostly about -30% to -49%
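Secreted IL-1B measured by AlphaLISA bead assay after 16 h compound exposure of THP-1 cells; compounds (final up to 57.5 uM) added 1 h before LPS (250 ng/mL) and ATP (1.25 mM) stimulation; lower signal means less secretion.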
DT40 TDP1 no CPT – qHTS for Inhibitors of human tyrosyl-DNA phosphodiesterase 1 (TDP1): qHTS in cells in absence of CPT | DT40 Tdp1-/- hTDP1 cells, no CPT, ATP luminescence, 48 h | Potency, µM (series often up to 46.2 µM), without a hit: top-dose activity change, negative = growth inhibition, most hits filed as inhibitors | 420,000 compounds, 15% hits | AID 686978, 2013; further: potency means the concentration at half of the fitted maximal effect; nearly all actives have a fitted effect of over 55% in size
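Growth of hTDP1-complemented DT40 Tdp1-knockout cells is measured by ATP luminescence after at least 48 hr compound exposure at 37 °C, with DMSO substituting for the 20 nM CPT used in the parallel screen.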
TDP1 cell CPT – growth inhibition of DT40 Tdp1-/-;hTDP1 cells with camptothecin (screen for TDP1 inhibitors); chicken DT40 Tdp1-/-;hTDP1 cells + 20 nM CPT, ATP luminescence, 48 h; Potency, µM (top dose mostly 46.2 µM), without a hit: at the top dose activity change, negative = growth inhibition, usual class: inhibitors; 420,000 compounds, 12% hits; AID 686979; further: potency means the concentration at half of the fitted maximal effect; nearly all actives have a fitted effect of over 55% in size
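Chicken DT40 Tdp1-/- cells stably complemented with human TDP1 were seeded at 400 cells/well in medium containing 20 nM camptothecin, exposed to pin-transferred compounds, and grown at 37 °C for at least 48 hr. Viability was read as ATP luminescence.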
Active calls of the source: *; i = inactive; ? = inconclusive; · = no result given; [ ] = another dose, or the depositor's remark. Unless noted, the call rests on the fitted dose curve; in most records, active means well fitted curve in the direction sought with a large enough effect; inconclusive means small, poorly fitted or top-dose-only effect, or another doubt; inactive means no such curve, though single readings can be large; an effect the other way counts as inactive or inconclusive. Unless noted, on the % scale 0 is the no-effect control and ±100 the full control effect.

SMILES	LDHA block	RORgamma inh	Gal4-VP16 FLuc	IL1B secr inh	DT40 TDP1 no CPT	TDP1 cell CPT
Cn1c(/C(C#N)=C(\O)CN2CCN(Cc3ccccc3)CC2)nc2ccccc21	0	5.6µM*	22µM*	-10	-20%	-15%
Cc1ccc(/C=N/Nc2ccc3ccccc3n2)s1	-11	·	·	·	·	·
CCCNc1nc(C#N)nc(Nc2ccccc2)n1	·	·	9%	·	·	·
CC1CCN(C(=O)c2cc(-c3ccccc3O)on2)CC1	1	0%	-29%	-8	-20%	-27%
N#C/C(=C/c1ccc(OC(F)F)cc1)c1ccc(C(F)(F)F)cn1	4	·	·	·	·	·
CC(C)(C)OC(=O)NCCCCCc1nnc(SCc2ccccc2F)o1	-2	?	6%	-51*	?	?
CCC1c2ccsc2CCN1C(=O)CCC(=O)N1CCN(S(=O)(=O)c2ccccc2)CC1 (configuration not stated)	-7	·	·	·	·	·
O=c1cc(-c2ccccc2)[nH]c2ccc(Cl)cc12	·	-2%[96.6 µM]	18%[96.6 µM]	·	·	·
CN(C)c1ccc(N=Cc2ccco2)cc1	28	?	?	1	5.2µM*	8.2µM*
COCCN=c1scc(-c2ccco2)n1/N=C/c1ccc(O)c(O)c1O	31	?	-1%	33	?	?
CC(C)(C)c1ccc(C2CC2C(=O)N/N=C/c2ccc(Cl)cc2)cc1 (configuration not stated)	10	·	·	·	·	·
CC(C)CNC(=O)C1Nc2ccc(OC(F)(F)F)cc2C2C=CCC12 (configuration not stated)	-6	·	·	-6	13µM*	?
COc1ccc(C(=O)O)cc1S(=O)(=O)Nc1cc(Cl)ccc1Cl	0	·	·	·	·	·
O=S(=O)(c1ccc(OC(F)(F)F)cc1)N1CCCC(c2ccccc2)C1 (configuration not stated)	-5	21%	-16%	-4	-28%	-9%
N#Cc1ccc(-c2cccs2)nc1SCc1c(F)cccc1Cl	-1	·	·	·	0.65µM*	0.82µM*
Cc1ccccc1OCC(O)Cn1c(=N)n(CCN2CCCCC2)c2ccccc21 (configuration not stated)	-9	·	·	·	4.6µM*	5.8µM*
Cc1cc(C)cc(NC(=O)C2CCCN2S(=O)(=O)c2ccc3c(c2)C(C)(C)C(=O)N3C)c1 (configuration not stated)	1	?	-7%	12	?	16µM*
CCC(C)c1ccccc1NC(=O)Cn1cnc2c1c(=O)n(C)c(=O)n2C (configuration not stated)	6	·	·	·	·	·
Cc1ccccc1-n1c(SCc2ccc(Cl)cc2)nc2[nH]ncc2c1=O	-2	·	·	·	18µM*	16µM*
Clc1ccccc1-c1nc(NCCN2CCOCC2)c2ccccc2n1	·	-11%	5%	·	-20%	?
Cc1c2cnn(-c3ccccc3)c(=O)c2c(C)n1CC(=O)NCc1ccc(Cl)cc1	-7	·	·	·	-19%	-26%
O=C(Nc1ccc(Cl)c(S(=O)(=O)N2CCOCC2)c1)c1cc(-c2ccccn2)nc2ccccc12	-4	-3%	-18%	?	23µM*	?
CCOCCCNCc1c(F)cccc1Cl	-1	·	·	·	·	·
Cc1nn(-c2nc3c(c(=O)[nH]c(=O)n3C)n2Cc2ccccc2Cl)c(C)c1C	1	·	·	·	·	·
CCCCCCc1cc2cc(S(=O)(=O)c3ccc(F)c(Cl)c3)c(=O)oc2cc1O	0	?	4µM*	-51*	7.3µM*	5.8µM*
SMILES	LDHA block	RORgamma inh	Gal4-VP16 FLuc	IL1B secr inh	DT40 TDP1 no CPT	TDP1 cell CPT
CC(C)c1cccc(C(C)C)c1NC(=O)c1nn(C)c(=O)c2ccccc12	5	·	·	·	·	·
Cc1cc(NC(=O)COc2ccc3c(C(C)C)cc(=O)oc3c2)no1	5	·	·	·	·	·
Cc1ccc(C)c(S(=O)(=O)N2CCN(c3nc(-c4cccnc4)nc4ccccc34)CC2)c1	1	·	·	0	6.5µM*	8.2µM*
O=C(COC(=O)c1cc([N+](=O)[O-])ccc1NCCO)Nc1ccc2c(c1)OCO2	-2	8%	-4%	30	5%	3%
CC1CCc2c(-c3ccccc3O)nc3ccc4ccccc4c3c2C1 (configuration not stated)	4	·	·	·	·	·
COc1ccccc1NC(=O)N1c2ccccc2Sc2ccccc21	-2	·	·	·	15µM*	15µM*
COc1cc(/C=C/c2ccc3c(Br)cc(Br)c(O)c3n2)ccc1O	2	0.4µM*	0.32µM*	25	5.2µM*	3.3µM*
CC(=O)c1ccc(S(=O)(=O)NCc2ccc(C(=O)N3CCN(c4cccc(C)c4)CC3)cc2)cc1	4	·	·	·	·	·
CCc1c(C)sc(NC(C)=O)c1C#N	6	·	·	·	·	·
O=C(CN1C(=O)C2(SCC(=O)N2c2cccc(F)c2)c2ccccc21)NCCc1ccccc1 (configuration not stated)	-3	·	·	·	23µM*	-29%
CCCn1c2ccccc2c2cnn(CC(=O)Nc3cccc(C(=O)OCC)c3)c(=O)c21	3	·	·	·	-20%	-22%
Cc1cccc(Nc2ccc3ccccc3c2)c1	16	·	·	·	·	·
Fc1ccccc1-c1nc(N2CCN(c3cccc(Cl)c3)CC2)c2ccccc2n1	-2	·	·	·	23µM*	13µM*
COc1cc2c(cc1OC)-c1cc(Nc3cccc(F)c3)nc(=O)n1CC2	-5	11%	-13%	-26	?	4%
COc1cccc(CN(C)C(=O)c2ccc(Oc3ccccc3)cc2)c1OC	2	-6%	2%	-9	21µM*	26µM*
CC(C)OCCCNc1ncnc2c1nc1n2CCCC1	-3	3%	-3%	22	-3%	-23%
CCOCCCN1C(=O)CN(C2CCC(C)CC2)C(=O)C1c1ccc(C)cc1 (configuration not stated)	0	5%	-2%	-11	2.3µM*	?
CC(C)CC1C(=O)N(Cc2cn(Cc3ccco3)nn2)CCS(=O)(=O)N1Cc1ccc(-c2cccc(N(C)C)c2)cc1 (configuration not stated)	17	·	·	0	13µM*	?
